Measured values: article PMC4336329 (PLoS ONE, 2015)
Screen size: about 310,000 compounds; about 14,000 (4.5%) showed an effect of 50% or more. The effect is printed as a negative number. The list comes from a sample in which strong results are over-represented; it also holds similar structures and randomly drawn compounds.

The molecules below were run against human ether-à-go-go-related gene (hERG) potassium channel (human, UniProt Q12809) (assay: primary screen, population patch clamp on CHO cells stably expressing hERG; higher = less effect of the substance).
Chain of human ether-à-go-go-related gene (hERG) potassium channel (Q12809 whole entry, looked up): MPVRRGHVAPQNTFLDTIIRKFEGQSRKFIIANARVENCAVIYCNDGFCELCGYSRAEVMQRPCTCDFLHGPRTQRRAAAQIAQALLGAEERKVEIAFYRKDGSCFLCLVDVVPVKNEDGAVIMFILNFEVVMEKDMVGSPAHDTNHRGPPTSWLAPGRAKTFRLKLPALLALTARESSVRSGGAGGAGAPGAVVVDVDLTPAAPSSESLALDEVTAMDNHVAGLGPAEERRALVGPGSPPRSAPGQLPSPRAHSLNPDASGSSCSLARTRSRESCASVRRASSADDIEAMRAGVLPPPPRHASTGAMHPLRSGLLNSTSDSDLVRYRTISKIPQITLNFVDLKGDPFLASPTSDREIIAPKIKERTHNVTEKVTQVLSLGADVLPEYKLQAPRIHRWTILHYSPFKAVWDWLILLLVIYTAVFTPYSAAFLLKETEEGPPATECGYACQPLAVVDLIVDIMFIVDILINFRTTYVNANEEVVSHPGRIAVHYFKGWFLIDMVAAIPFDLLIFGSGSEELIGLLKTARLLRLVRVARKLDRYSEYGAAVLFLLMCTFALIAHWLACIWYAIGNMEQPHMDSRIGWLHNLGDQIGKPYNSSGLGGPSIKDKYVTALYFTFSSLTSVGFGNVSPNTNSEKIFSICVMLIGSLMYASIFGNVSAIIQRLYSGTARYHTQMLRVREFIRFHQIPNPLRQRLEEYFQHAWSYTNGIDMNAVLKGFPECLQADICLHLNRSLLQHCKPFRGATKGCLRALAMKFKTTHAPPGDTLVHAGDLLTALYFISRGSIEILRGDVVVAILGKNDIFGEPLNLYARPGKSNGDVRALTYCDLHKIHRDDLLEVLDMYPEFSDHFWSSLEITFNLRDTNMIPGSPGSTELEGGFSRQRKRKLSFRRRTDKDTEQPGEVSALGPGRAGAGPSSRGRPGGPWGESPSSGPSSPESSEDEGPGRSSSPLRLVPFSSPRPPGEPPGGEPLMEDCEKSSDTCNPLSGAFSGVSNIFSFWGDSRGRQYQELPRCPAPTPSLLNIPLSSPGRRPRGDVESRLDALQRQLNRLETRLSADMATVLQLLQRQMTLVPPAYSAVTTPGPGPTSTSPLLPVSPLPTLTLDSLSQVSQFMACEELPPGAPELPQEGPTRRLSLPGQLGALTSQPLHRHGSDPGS
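Also: peak tail current of the secondary pulse compared with the same well before compound.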

Structure (SMILES)	hERG current change (%, negative = inhibition) at 10uM [%]
Cc1ccc(CNC(=O)C23CN(Cc4ccccc4)CC2C(c2ccc([N+](=O)[O-])cc2)=NO3)cc1 (stereo not shown)	-43.7
Cc1ccc(NC(=O)CSc2nnc(/N=C/N(C)C)s2)cc1	-7.65
Cc1cc(C)nc(SCc2cn3c(C)cccc3n2)n1	6.36
COc1ccc(CN(C)CC(O)COc2ccc(-c3ccccc3)cc2)cc1OC (stereo not shown)	-69.4
O=C1O/C(=C/c2ccccc2)c2ccccc21	-3.12
C=CCC1(CC=C)CCCN1C(=O)C1CCC(=O)N(CCc2ccccc2)C1 (stereo not shown)	-12.5
Cc1ccccc1C(=O)Nc1ccccc1N1CCCCC1	8.11
CCOc1ccccc1CN1CCN(Cc2ccc3cccc(OC)c3n2)CC1CCO (stereo not shown)	-55.5
Cc1ccc(CSc2nn3c(=O)c(C)nnc3s2)cc1	-13.9
COc1ccc(/C=N/NC(=O)c2cccnc2)cc1CN1CCN(c2ccc(F)cc2)CC1	-51
N#CC1(NC(=O)CN2c3cccc4cccc(c34)S2(=O)=O)CCCCC1	14.9
O=[N+]([O-])c1ccc(C[n+]2cc(-c3ccccc3)n3c2CCCCC3)cc1.[Br-]	-35.3
COc1ccc2oc(C(=O)OC(C)C(=O)N3CCC(C)CC3)c(C)c2c1 (stereo not shown)	-5.44
O=C(NC(=S)N1CCN(C/C=C/c2ccccc2)CC1)c1ccc(F)cc1	-43.7
CCOC(=O)c1c(CN(CC)CC)n(C)c2cc(Br)c(O)cc12.Cl	-73.6
O=C(CSc1cn(Cc2cccc(F)c2)c2ccccc12)NCc1ccc(F)cc1	9.86
C=CCN1C(=O)C(CC(=O)Nc2ccc(OCCC)cc2)N(CCCN2CCN(Cc3ccccc3)CC2)C1=S (stereo not shown)	-38.7
COc1ccc(OC)c(Nc2c3ccccc3nc3ccccc23)c1	-11
Cc1ccc(CNC(=O)/C=C/c2ccc(S(=O)(=O)NCc3ccco3)cc2)cc1	-1.37
O=C(C1CC(=O)N(c2ccc(Cl)cc2)C1)N1CCC(c2nc3ccccc3[nH]2)CC1 (stereo not shown)	-71.6
Cc1ccc(NC(NC(=O)OCCn2c([N+](=O)[O-])cnc2C)C(Cl)(Cl)Cl)cc1 (stereo not shown)	6.71
COC(=O)c1cc(OC)c(OC)cc1NC(=O)c1cc(C(C)(C)C)oc1C	5.71
O=C(Cn1c(NCCO)nc2ccccc21)N1CCN(Cc2ccccc2)CC1	-9.47
CC(=O)c1ccccc1NS(=O)(=O)c1ccc2c(c1)CC(=O)N2	2.66
Cc1cc(C(F)(F)F)nn1CC(=O)Nc1ccc2c(c1)OCO2	-2.91
COC(=O)CSc1nccc(C)n1	14.6
O=C(CSc1nc2[nH]ncc2c(=O)[nH]1)Nc1ccc(Cl)c(Cl)c1	6.06
CN(C)c1ccc(P(=O)(OC2CCCCC2)C(O)c2ccncc2)cc1 (stereo not shown)	11.2

Structure (SMILES)	hERG current change (%, negative = inhibition) at 10uM [%]
Cc1ccc2cc(C)c3nnc(SCC(=O)c4cccs4)n3c2c1C	-23.1
O=C(NCc1ccc2c(c1)OCO2)c1ccc2c(=O)n(C3CCCC3)c(=O)[nH]c2c1	4.61
NNC(=O)c1cc2c(s1)-c1cc(Cl)ccc1SC2	10.3
CCOC(=O)C(C)On1c(-c2ccc(Cl)cc2)nc2ccc([N+](=O)[O-])cc21 (stereo not shown)	-20.4
Cc1ccccc1C(=O)Nc1c(C(=O)N(CCN(C)C)Cc2ccco2)oc2ccccc12	-79.7
Cc1cc(C)n(-c2nc(N(C)C)nc(N3CCOCC3)n2)n1	-6.78
CC(C)Oc1ccc(/C=C(\NC(=O)/C=C/c2ccco2)C(=O)NCCc2nc3ccccc3[nH]2)cc1	-28.6
CN(C)C1(CNC(=O)Nc2ccc(Cl)c(Cl)c2)CCCCC1	-50.1
Cc1cccc(NC(=O)Nc2ccccc2[N+](=O)[O-])n1	16.7
O=C1CCC(C(=O)N2CCC(CO)(Cc3ccc(Cl)cc3)CC2)=NN1	-32.5
CC1=NN(C(=O)c2ccc(Cn3ccc([N+](=O)[O-])n3)cc2)C(O)(C(F)(F)F)C1 (stereo not shown)	-8.73
Cc1ccc(N=Nc2c(O)n(CN3CCOCC3)c3ccccc23)cc1	3.48
Nc1c(C(=O)NC2CCCC2)c2nc3ccccc3nc2n1N	25.1
Cc1ccc(C2(c3ccccc3)NC(=O)N(CC(=O)NCc3ccco3)C2=O)cc1C (stereo not shown)	-50.4
CC(C)(C)c1cc(C(c2cccnc2)N2CCN(CCO)CC2)cc(C(C)(C)C)c1O (stereo not shown)	-53.8
O=c1[nH]c(=S)n(-c2ccc(Cl)cc2)c(O)c1/C=N/N1CCOCC1	-6.08
CCN(CC)CCCNC(=O)COc1ccc2oc3c(c2c1)CCCC3.Cl	-45.7
COc1ccc(-n2ccc3ccccc32)cc1	13
Cc1cccc(CN2CCCC(C(=O)c3ccc(C(F)(F)F)cc3)C2)n1 (stereo not shown)	-68.2
COc1ccc(C2C3=C(CC(C)(C)CC3=O)N(CC(=O)O)C3=C2C(=O)CC(C)(C)C3)cc1OC	2.83
COc1cc(Br)c(CN2CCCN(C)CC2)cc1OC	-0.597
O=S(=O)(NCC(c1cccnc1)N1CCc2ccccc2C1)c1ccccc1 (stereo not shown)	10.3
O=C(C(=O)N1CCOCC1)c1cn(Cc2ccc(F)cc2)c2ccccc12	-32
CCN(CC)C(=O)c1csc(Nc2cccc3ccccc23)n1	-16.9
Cc1cc(C)nc(Sc2nc(Nc3ccccc3)nc(Sc3nc(C)cc(C)n3)n2)n1	-4.94
O=C(C1CC(=O)N(c2ccc(F)cc2)C1)N1CCOCC1 (stereo not shown)	1.27
O=C(OCc1nnc(-c2ccc([N+](=O)[O-])cc2)o1)C1CC(=O)N(CCc2ccccc2)C1 (stereo not shown)	-61.7
